Where “and” joins values, the source holds several entries; their conditions need not be identical. Equal values may be shown once. Read-outs that look alike come from different tables or passages of the source.
Experiments:
FLT3-autoinhibited = conditions: concentration: 1 μM, replicates: in singlicate, n = 1
FLT3 = conditions: concentration: 1 μM, replicates: in singlicate, n = 1
FLT4 = conditions: concentration: 1 μM, replicates: in singlicate, n = 1
FRK = conditions: concentration: 1 μM, replicates: in singlicate; n = 1
FYN = conditions: concentration: 1 μM, replicates: in singlicate, n = 1
GAK = conditions: concentration: 1 μM, replicates: in singlicate, n = 1
GCN2(Kin.Dom.2,S808G) = tested on: T1, GCN2(Kin.Dom.2,S808G); conditions: concentration: 1 μM, replicates: in singlicate; n = 1
T1 construct: gene EIF2AK4

GRK1 = conditions: concentration: 1 μM, replicates: in singlicate, n = 1
GRK2 = tested on: T2, GRK2; conditions: concentration: 1 μM, replicates: in singlicate, n = 1
T2 construct: gene ADRBK1

GRK3 = tested on: T3, GRK3; conditions: concentration: 1 μM, replicates: in singlicate, n = 1
T3 construct: gene ADRBK2

GRK4 = conditions: concentration: 1 μM, replicates: in singlicate, n = 1
GRK7 = conditions: concentration: 1 μM, replicates: in singlicate, n = 1
GSK3A = conditions: concentration: 1 μM, replicates: in singlicate; n = 1
GSK3B = conditions: concentration: 1 μM, replicates: in singlicate, n = 1
HASPIN = tested on: T4, HASPIN; conditions: concentration: 1 μM, replicates: in singlicate, n = 1
T4 construct: gene GSG2

HCK = conditions: concentration: 1 μM, replicates: in singlicate; n = 1
HIPK1 = conditions: concentration: 1 μM, replicates: in singlicate, n = 1
HIPK2 = conditions: concentration: 1 μM, replicates: in singlicate, n = 1
HIPK3 = conditions: concentration: 1 μM, replicates: in singlicate, n = 1
HIPK4 = conditions: concentration: 1 μM, replicates: in singlicate, n = 1
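Also: KINOMEscan kinase panel screen.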

## N#Cc1c(N2CCOCC2)sc(-c2ccn[nH]2)c1-c1ccc(Cl)cc1
FLT3-autoinhibited
  %Inh: 12%
FLT3
  %Inh: 0%
FLT4
  %Inh: 0%
FRK
  %Inh: 0%
FYN
  %Inh: 0%
GAK
  %Inh: 0%
GCN2(Kin.Dom.2,S808G)
  %Inh: 0%
GRK1
  %Inh: 15%
GRK2
  %Inh: 0%
GRK3
  %Inh: 25%
GRK4
  %Inh: 0%
GRK7
  %Inh: 26%
GSK3A
  %Inh: 0%
GSK3B
  %Inh: 0%
HASPIN
  %Inh: 6%
HCK
  %Inh: 28%
HIPK1
  %Inh: 26%
HIPK2
  %Inh: 16%
HIPK3
  %Inh: 28%
HIPK4
  %Inh: 0%

## CCc1ccnc(/C=C/c2n[nH]c3cc(Sc4ccccc4C(=O)NC)ccc23)c1
FLT3-autoinhibited
  %Inh: 7%
FLT3
  %Inh: 19%
FLT4
  %Inh: 99.9%
FRK
  %Inh: 17%
FYN
  %Inh: 0%
GAK
  %Inh: 0%
GCN2(Kin.Dom.2,S808G)
  %Inh: 18%
GRK1
  %Inh: 2%
GRK2
  %Inh: 18%
GRK3
  %Inh: 7%
GRK4
  %Inh: 2%
GRK7
  %Inh: 0%
GSK3A
  %Inh: 2%
GSK3B
  %Inh: 6%
HASPIN
  %Inh: 11%
HCK
  %Inh: 0%
HIPK1
  %Inh: 3%
HIPK2
  %Inh: 0%
HIPK3
  %Inh: 6%
HIPK4
  %Inh: 15%

## NCCNS(=O)(=O)c1ccc(-c2ccnc3[nH]ccc23)cc1 [GSK977617]
FLT3-autoinhibited; 1 µM
  %Inh: 27% and 39%
FLT3; 1 µM
  %Inh: 87% and 73%
FLT4; 1 µM
  %Inh: 48% and 21%
FRK
  %Inh: 0%
FYN; 1 µM
  %Inh: 25% and 16%
GAK; 1 µM
  %Inh: 46% and 19%
GCN2(Kin.Dom.2,S808G)
  %Inh: 0%
GRK1; 1 µM
  %Inh: 75% and 52%
GRK2; 1 µM
  %Inh: 4% and 0%
GRK3; 1 µM
  %Inh: 12% and 36%
GRK4; 1 µM
  %Inh: 69% and 37%
GRK7; 1 µM
  %Inh: 92.1% and 90.1%
GSK3A
  %Inh: 0%
GSK3B; 1 µM
  %Inh: 0% and 10%
HASPIN; 1 µM
  %Inh: 95.3% and 86%
HCK
  %Inh: 0%
HIPK1; 1 µM
  %Inh: 95.6% and 94.2%
HIPK2; 1 µM
  %Inh: 96% and 89%
HIPK3; 1 µM
  %Inh: 97.4% and 95.9%
HIPK4; 1 µM
  %Inh: 77% and 64%

## CCc1nc(-c2cccc(C)c2)c(-c2ccnc(NCc3ccccc3)c2)s1
FLT3-autoinhibited
  %Inh: 18%
FLT3
  %Inh: 0%
FLT4
  %Inh: 0%
FRK
  %Inh: 0%
FYN
  %Inh: 0%
GAK
  %Inh: 11%
GCN2(Kin.Dom.2,S808G)
  %Inh: 11%
GRK1
  %Inh: 9%
GRK2
  %Inh: 0%
GRK3
  %Inh: 6%
GRK4
  %Inh: 9%
GRK7
  %Inh: 0%
GSK3A
  %Inh: 12%
GSK3B
  %Inh: 0%
HASPIN
  %Inh: 41%
HCK
  %Inh: 5%
HIPK1
  %Inh: 21%
HIPK2
  %Inh: 0%
HIPK3
  %Inh: 0%
HIPK4
  %Inh: 7%

## CC(C)(C)n1cnc2c(N)ncnc21 [SKF-97359]
FLT3-autoinhibited
  %Inh: 0%
FLT3
  %Inh: 19%
FLT4
  %Inh: 0%
FRK
  %Inh: 0%
FYN
  %Inh: 0%
GAK
  %Inh: 0%
GCN2(Kin.Dom.2,S808G)
  %Inh: 29%
GRK1
  %Inh: 0%
GRK2
  %Inh: 39%
GRK3
  %Inh: 24%
GRK4
  %Inh: 5%
GRK7
  %Inh: 0%
GSK3A
  %Inh: 0%
GSK3B
  %Inh: 0%
HASPIN
  %Inh: 65%
HCK
  %Inh: 0%
HIPK1
  %Inh: 13%
HIPK2
  %Inh: 16%
HIPK3
  %Inh: 0%
HIPK4
  %Inh: 0%

## [2H]C([2H])(c1cccc(C(F)(F)F)c1C)n1ccn2c(=O)nc(N3CCOCC3)cc12 [GSK2336394]
FLT3-autoinhibited
  %Inh: 0%
FLT3
  %Inh: 12%
FLT4
  %Inh: 3%
FRK
  %Inh: 6%
FYN
  %Inh: 44%
GAK
  %Inh: 0%
GCN2(Kin.Dom.2,S808G)
  %Inh: 0%
GRK1
  %Inh: 0%
GRK2
  %Inh: 0%
GRK3
  %Inh: 20%
GRK4
  %Inh: 0%
GRK7
  %Inh: 0%
GSK3A
  %Inh: 9%
GSK3B
  %Inh: 0%
HASPIN
  %Inh: 0%
HCK
  %Inh: 0%
HIPK1
  %Inh: 0%
HIPK2
  %Inh: 0%
HIPK3
  %Inh: 9%
HIPK4
  %Inh: 0%

## O=C(c1ccc(-c2cc(-c3c[nH]nc3-c3ccccn3)ccn2)cc1)N1CCOCC1 [GW812171]
FLT3-autoinhibited
  %Inh: 0%
FLT3
  %Inh: 1%
FLT4
  %Inh: 0%
FRK
  %Inh: 0%
FYN
  %Inh: 0%
GAK
  %Inh: 34%
GCN2(Kin.Dom.2,S808G)
  %Inh: 0%
GRK1
  %Inh: 26%
GRK2
  %Inh: 0%
GRK3
  %Inh: 20%
GRK4
  %Inh: 14%
GRK7
  %Inh: 0%
GSK3A
  %Inh: 8%
GSK3B
  %Inh: 7%
HASPIN
  %Inh: 0%
HCK
  %Inh: 36%
HIPK1
  %Inh: 36%
HIPK2
  %Inh: 0%
HIPK3
  %Inh: 6%
HIPK4
  %Inh: 7%

## O=c1cc(N2CCOCC2)nc2n(Cc3cccc(C(F)(F)F)c3)ccn12 [GSK2297543]
FLT3-autoinhibited
  %Inh: 12%
FLT3
  %Inh: 0%
FLT4
  %Inh: 0%
FRK
  %Inh: 0%
FYN
  %Inh: 42%
GAK
  %Inh: 0%
GCN2(Kin.Dom.2,S808G)
  %Inh: 0%
GRK1
  %Inh: 0%
GRK2
  %Inh: 0%
GRK3
  %Inh: 0%
GRK4
  %Inh: 0%
GRK7
  %Inh: 0%
GSK3A
  %Inh: 6%
GSK3B
  %Inh: 3%
HASPIN
  %Inh: 0%
HCK
  %Inh: 0%
HIPK1
  %Inh: 18%
HIPK2
  %Inh: 0%
HIPK3
  %Inh: 7%
HIPK4
  %Inh: 1%

## NS(=O)(=O)c1cccc(-c2ccc3nccc(-c4cccc(S(N)(=O)=O)c4)c3c2)c1 [GW867253]
FLT3-autoinhibited
  %Inh: 0%
FLT3
  %Inh: 0%
FLT4
  %Inh: 0%
FRK
  %Inh: 0%
FYN
  %Inh: 0%
GAK
  %Inh: 14%
GCN2(Kin.Dom.2,S808G)
  %Inh: 3%
GRK1
  %Inh: 27%
GRK2
  %Inh: 0%
GRK3
  %Inh: 0%
GRK4
  %Inh: 26%
GRK7
  %Inh: 0%
GSK3A
  %Inh: 0%
GSK3B
  %Inh: 52%
HASPIN
  %Inh: 64%
HCK
  %Inh: 20%
HIPK1
  %Inh: 37%
HIPK2
  %Inh: 29%
HIPK3
  %Inh: 27%
HIPK4
  %Inh: 0%

Reference: publication PMC5540273 (PLoS ONE, 2017)
